Our source for the binding signal values is publication PMC7862700, “An all-to-all approach to the identification of sequence-specific readers for epigenetic DNA modifications on cytosine”.

Assay in all cases: DAPPL (digital affinity profiling via proximity ligation, sequencing); 10 mM Tris-HCl pH 7.5, 50 mM NaCl, 1 mM DTT, 4% glycerol, room temperature, 30 min; GST-TFs on glutathione beads, 16-mer random dsDNA library, 0.1% formaldehyde crosslink after washing; high values mean tight binding
One assay deals with T1, FLI1 (Homo sapiens, UniProt Q01543 1-452).
T1 sequence: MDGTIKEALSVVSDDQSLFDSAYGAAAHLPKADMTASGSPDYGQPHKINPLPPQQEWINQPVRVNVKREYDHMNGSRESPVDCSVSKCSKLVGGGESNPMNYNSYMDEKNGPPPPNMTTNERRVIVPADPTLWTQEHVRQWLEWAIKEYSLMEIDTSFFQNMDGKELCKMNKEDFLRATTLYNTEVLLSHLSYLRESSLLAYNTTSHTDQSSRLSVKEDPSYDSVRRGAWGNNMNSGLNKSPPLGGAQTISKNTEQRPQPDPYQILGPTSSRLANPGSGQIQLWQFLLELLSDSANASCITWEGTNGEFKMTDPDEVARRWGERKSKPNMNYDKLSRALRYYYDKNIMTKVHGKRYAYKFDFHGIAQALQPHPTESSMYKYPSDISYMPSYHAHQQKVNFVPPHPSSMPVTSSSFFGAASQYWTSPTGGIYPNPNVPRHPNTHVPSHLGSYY
The note with it: protein: recombinant; tags: N-terminal GST; dsDNA, one strand shown. In short, it runs like this:
(§1)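 After expression in yeast as GST fusions, human transcription factors were bound to glutathione beads, DNA-barcoded and mixed with a tag-only sample. The pools were incubated with 200 nmole of a 16-mer random double-stranded DNA library in Tris/NaCl/DTT/glycerol buffer (30 min, room temperature), washed and crosslinked with 0.1% formaldehyde. Proximity ligation with BsaI/T4 ligase ran for 1 h at 37 °C, before PCR amplification and sequencing on an Illumina NextSeq500. Binding signal is a hexamer's read frequency for a factor divided by its frequency for the tag-only sample.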

Another assay deals with T2, ELK1 (Homo sapiens, UniProt P19419 1-428).
T2 sequence: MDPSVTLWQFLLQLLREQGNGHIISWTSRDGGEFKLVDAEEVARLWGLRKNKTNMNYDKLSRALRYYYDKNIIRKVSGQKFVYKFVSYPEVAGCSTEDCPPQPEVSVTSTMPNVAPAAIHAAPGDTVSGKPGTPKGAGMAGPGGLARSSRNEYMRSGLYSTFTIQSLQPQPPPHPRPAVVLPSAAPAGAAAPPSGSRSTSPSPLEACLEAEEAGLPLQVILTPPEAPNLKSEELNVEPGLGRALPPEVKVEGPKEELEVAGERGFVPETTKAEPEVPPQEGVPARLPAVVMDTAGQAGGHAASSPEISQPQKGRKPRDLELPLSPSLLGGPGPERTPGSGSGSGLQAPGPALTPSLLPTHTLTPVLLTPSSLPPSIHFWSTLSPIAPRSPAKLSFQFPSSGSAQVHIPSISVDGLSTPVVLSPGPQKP
The note with it: protein: recombinant; tags: N-terminal GST; dsDNA, one strand shown. In short, it runs like this:
as §1

The target of another assay is T3, GABPA (Homo sapiens, UniProt Q06546 1-454).
T3 sequence: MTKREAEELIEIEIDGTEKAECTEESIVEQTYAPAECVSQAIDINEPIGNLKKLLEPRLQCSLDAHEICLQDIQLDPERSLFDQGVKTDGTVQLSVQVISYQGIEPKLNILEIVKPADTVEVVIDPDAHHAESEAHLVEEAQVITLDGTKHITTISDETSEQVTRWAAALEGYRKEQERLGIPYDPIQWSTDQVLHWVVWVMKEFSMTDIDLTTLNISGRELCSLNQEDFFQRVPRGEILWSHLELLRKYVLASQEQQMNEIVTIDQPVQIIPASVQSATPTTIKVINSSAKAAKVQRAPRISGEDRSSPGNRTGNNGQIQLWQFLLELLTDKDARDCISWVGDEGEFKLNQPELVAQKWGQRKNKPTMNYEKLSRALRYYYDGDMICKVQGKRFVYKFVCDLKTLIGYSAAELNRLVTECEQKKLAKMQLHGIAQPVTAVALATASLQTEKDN
The note with it: protein: recombinant; tags: N-terminal GST; dsDNA, one strand shown. In short, it runs like this: as §1

The target in a further assay is T4, ERG (Homo sapiens, UniProt P11308 1-479).
T4 sequence: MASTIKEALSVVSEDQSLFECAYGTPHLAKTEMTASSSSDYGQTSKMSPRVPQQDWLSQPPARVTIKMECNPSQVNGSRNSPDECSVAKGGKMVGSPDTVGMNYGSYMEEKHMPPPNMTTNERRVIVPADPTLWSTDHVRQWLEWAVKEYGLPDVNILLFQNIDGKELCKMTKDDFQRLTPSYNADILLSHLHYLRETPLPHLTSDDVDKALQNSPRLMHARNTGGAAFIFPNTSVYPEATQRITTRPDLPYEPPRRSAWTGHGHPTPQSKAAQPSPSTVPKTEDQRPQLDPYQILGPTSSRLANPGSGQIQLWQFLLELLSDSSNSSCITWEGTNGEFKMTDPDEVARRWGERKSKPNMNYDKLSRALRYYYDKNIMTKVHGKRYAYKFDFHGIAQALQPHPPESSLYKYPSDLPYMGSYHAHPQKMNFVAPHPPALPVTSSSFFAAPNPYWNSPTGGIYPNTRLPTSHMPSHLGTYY
Particulars: protein: recombinant; tags: N-terminal GST; dsDNA, one strand shown. In short, it runs like this:
as §1

Another assay deals with ELF1 (Homo sapiens, UniProt P32519 1-619). The note with it: protein: recombinant; tags: N-terminal GST; dsDNA, one strand shown. Put shortly: as §1
The next assay concerns the target T5, EHF (Homo sapiens, UniProt Q9NZC4 1-300).
T5 sequence: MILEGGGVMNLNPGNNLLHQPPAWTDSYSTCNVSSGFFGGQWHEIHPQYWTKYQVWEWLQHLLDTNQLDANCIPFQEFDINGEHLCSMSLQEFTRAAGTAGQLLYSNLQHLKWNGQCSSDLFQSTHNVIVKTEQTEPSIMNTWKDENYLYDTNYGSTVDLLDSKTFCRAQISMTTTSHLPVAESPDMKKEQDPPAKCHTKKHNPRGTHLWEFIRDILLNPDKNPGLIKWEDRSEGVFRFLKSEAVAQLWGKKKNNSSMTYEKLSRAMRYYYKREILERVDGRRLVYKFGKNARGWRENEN
Particulars: protein: recombinant; tags: N-terminal GST; dsDNA, one strand shown. In short, it runs like this: as §1

The next assay addresses SPI1 (Homo sapiens, UniProt P17947 1-270). Particulars: protein: recombinant; tags: N-terminal GST; dsDNA, one strand shown. Put shortly:
as §1

Another assay has as its target SPIB (Homo sapiens, UniProt Q01892 1-262). The note with it: protein: recombinant; tags: N-terminal GST; dsDNA, one strand shown. Put shortly: as §1
In the next assay the target is T6, ELK3 (Homo sapiens, UniProt P41970 1-407).
T6 sequence: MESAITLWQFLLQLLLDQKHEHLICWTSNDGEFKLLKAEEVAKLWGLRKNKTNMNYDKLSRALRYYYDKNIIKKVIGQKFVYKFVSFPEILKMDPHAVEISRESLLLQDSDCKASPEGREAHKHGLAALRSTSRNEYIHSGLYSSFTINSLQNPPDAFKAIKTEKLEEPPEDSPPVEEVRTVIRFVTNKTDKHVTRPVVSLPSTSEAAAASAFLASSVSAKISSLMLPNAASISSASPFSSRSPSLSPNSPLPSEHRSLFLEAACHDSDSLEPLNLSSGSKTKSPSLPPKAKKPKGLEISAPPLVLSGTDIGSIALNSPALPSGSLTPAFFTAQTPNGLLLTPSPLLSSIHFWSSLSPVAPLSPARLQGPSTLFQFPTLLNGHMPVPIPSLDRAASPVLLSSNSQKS
Particulars: protein: recombinant; tags: N-terminal GST; dsDNA, one strand shown. Put shortly:
as §1

The target of another assay is T7, FEV (Homo sapiens, UniProt Q99581 1-238).
T7 sequence: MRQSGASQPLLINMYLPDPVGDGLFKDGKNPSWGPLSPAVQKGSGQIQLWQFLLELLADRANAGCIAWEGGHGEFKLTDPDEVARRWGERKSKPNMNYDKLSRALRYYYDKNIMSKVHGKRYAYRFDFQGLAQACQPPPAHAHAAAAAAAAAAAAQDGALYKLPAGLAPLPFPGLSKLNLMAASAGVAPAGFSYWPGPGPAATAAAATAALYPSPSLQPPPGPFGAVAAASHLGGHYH
Particulars: protein: recombinant; tags: N-terminal GST; dsDNA, one strand shown. In short, it runs like this: as §1

A further assay concerns the target ETV5 (Homo sapiens, UniProt P41161 1-510). Particulars: protein: recombinant; tags: N-terminal GST; dsDNA, one strand shown. Put shortly:
as §1

In the next assay the target is HSF1 (Homo sapiens, UniProt Q00613 1-529). The note with it: protein: recombinant; tags: N-terminal GST; chain copies: 3; dsDNA, one strand shown. In short, it runs like this:
as §1

The target of another assay is T8, SPIC (Homo sapiens, UniProt Q8N5J4 1-248).
T8 sequence: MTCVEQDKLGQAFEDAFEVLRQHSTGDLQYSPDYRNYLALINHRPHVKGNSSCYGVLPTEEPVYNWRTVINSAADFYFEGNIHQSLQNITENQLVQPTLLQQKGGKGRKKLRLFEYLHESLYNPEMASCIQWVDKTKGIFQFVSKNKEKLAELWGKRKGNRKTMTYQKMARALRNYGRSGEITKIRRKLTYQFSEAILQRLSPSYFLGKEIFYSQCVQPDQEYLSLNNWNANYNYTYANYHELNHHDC
Particulars: protein: recombinant; tags: N-terminal GST; dsDNA, one strand shown. Put shortly: as §1

Another assay deals with ELF4 (Homo sapiens, UniProt Q99607 1-663). The note with it: protein: recombinant; tags: N-terminal GST; dsDNA, one strand shown. Put shortly: as §1
For the next assay, the target named is T9, ELK4 (Homo sapiens, UniProt P28324-2 1-405).
T9 sequence: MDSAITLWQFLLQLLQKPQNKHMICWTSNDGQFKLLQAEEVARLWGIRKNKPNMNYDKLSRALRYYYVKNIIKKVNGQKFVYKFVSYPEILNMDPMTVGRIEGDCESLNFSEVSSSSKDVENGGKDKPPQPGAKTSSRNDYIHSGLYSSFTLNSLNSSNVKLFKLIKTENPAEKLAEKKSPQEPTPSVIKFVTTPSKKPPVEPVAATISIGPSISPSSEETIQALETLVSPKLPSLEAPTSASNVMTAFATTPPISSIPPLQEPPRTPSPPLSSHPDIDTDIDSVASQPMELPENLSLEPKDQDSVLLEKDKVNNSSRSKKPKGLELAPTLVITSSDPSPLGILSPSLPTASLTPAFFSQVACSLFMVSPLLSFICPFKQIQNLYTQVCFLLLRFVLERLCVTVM
Particulars: protein: recombinant; tags: N-terminal GST; dsDNA, one strand shown. In short, it runs like this: as §1

The target in the next assay is T10, ETV2 (Homo sapiens, UniProt O00321 1-342).
T10 sequence: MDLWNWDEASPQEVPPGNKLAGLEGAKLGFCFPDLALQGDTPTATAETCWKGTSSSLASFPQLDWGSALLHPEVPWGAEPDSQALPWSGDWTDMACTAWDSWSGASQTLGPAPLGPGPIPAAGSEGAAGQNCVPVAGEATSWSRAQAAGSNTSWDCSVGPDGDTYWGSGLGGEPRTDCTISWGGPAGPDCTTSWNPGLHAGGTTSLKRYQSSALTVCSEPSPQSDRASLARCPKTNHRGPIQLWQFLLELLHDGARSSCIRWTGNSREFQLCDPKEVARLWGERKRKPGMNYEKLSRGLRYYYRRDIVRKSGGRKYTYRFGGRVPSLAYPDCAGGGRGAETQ
The note with it: protein: recombinant; tags: N-terminal GST; dsDNA, one strand shown. Put shortly: as §1

Another assay concerns the target T11, ELF3 (Homo sapiens, UniProt P78545 1-371).
T11 sequence: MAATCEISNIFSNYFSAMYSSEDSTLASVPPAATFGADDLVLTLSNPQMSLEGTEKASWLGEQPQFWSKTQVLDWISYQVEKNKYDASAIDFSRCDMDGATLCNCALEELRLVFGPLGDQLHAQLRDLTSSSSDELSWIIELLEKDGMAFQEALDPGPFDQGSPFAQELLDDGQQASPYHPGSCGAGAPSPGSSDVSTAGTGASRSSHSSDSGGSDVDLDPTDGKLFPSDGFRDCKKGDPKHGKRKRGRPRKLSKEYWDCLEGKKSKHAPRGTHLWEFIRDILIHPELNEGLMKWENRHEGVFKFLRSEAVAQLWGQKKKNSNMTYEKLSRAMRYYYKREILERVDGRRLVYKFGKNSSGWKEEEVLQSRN
The note with it: protein: recombinant; tags: N-terminal GST; dsDNA, one strand shown. Put shortly: as §1

In the next assay the target is ETV1 (Homo sapiens, UniProt P50549 1-477). Particulars: protein: recombinant; tags: N-terminal GST; dsDNA, one strand shown. Put shortly: as §1
ETV1, sequence (P50549 whole entry): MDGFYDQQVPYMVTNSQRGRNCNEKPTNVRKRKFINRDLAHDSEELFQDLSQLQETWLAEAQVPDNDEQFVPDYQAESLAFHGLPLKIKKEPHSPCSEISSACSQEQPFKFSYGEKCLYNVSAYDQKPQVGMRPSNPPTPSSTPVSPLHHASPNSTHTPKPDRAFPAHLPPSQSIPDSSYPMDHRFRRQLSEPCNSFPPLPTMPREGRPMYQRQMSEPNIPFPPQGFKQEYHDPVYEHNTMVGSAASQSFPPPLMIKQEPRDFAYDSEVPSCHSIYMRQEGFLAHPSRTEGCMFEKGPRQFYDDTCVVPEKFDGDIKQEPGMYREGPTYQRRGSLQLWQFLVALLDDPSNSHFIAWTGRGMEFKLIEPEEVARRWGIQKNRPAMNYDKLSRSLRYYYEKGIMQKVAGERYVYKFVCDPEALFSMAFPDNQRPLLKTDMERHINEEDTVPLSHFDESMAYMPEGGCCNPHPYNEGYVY

ELF4, sequence (Q99607 whole entry): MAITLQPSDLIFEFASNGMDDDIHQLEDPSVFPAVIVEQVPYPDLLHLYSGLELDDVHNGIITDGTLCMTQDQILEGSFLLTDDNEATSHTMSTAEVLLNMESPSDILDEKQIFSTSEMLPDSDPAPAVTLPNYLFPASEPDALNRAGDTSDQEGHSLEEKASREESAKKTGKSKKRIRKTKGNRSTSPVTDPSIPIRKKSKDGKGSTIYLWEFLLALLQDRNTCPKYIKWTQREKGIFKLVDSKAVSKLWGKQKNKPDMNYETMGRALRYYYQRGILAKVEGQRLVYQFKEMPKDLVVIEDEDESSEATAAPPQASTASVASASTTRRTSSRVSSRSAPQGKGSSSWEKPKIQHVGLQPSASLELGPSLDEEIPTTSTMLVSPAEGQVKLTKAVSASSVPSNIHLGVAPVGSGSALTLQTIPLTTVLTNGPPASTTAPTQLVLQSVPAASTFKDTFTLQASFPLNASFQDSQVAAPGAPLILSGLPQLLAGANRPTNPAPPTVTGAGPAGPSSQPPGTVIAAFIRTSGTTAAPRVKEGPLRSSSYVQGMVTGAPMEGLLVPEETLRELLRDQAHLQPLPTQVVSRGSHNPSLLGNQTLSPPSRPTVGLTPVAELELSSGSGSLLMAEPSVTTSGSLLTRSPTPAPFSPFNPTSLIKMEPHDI
ETV5, sequence (P41161 whole entry): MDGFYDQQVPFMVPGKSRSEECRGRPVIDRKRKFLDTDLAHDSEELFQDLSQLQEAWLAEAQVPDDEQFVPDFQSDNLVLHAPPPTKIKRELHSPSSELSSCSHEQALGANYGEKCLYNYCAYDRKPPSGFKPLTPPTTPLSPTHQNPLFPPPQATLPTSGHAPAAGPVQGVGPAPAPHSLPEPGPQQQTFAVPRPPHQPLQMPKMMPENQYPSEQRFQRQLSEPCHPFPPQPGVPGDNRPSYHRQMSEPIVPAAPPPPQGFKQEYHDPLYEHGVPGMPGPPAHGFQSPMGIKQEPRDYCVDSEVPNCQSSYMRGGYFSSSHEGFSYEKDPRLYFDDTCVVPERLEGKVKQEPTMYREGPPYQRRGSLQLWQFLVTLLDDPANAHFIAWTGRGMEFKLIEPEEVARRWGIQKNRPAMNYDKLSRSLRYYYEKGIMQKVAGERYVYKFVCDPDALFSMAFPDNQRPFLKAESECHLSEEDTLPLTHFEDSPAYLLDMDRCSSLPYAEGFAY
ELF1, sequence (P32519 whole entry): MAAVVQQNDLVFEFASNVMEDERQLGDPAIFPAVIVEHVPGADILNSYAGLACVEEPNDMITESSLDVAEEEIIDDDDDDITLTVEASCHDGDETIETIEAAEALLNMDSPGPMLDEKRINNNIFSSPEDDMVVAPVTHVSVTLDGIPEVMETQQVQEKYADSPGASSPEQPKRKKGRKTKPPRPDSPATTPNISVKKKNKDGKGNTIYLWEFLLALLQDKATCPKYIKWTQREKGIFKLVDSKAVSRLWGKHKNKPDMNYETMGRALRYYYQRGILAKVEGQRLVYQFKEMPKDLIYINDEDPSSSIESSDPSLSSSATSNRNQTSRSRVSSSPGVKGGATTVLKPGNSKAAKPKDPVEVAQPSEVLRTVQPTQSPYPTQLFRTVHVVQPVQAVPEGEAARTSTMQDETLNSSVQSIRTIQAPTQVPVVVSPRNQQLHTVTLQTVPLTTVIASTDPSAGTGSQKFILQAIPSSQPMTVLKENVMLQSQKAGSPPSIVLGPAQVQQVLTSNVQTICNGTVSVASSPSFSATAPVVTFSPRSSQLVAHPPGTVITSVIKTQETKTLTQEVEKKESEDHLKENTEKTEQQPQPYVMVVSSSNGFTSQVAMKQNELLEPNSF
SPIB, sequence (Q01892 whole entry): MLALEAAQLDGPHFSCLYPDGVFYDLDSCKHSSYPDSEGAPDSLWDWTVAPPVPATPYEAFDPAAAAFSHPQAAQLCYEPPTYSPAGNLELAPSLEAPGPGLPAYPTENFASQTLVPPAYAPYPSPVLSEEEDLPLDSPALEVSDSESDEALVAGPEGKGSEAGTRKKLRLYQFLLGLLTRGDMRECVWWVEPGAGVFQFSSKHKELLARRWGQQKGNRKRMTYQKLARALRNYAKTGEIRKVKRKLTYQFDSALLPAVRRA
HSF1, sequence (Q00613 whole entry): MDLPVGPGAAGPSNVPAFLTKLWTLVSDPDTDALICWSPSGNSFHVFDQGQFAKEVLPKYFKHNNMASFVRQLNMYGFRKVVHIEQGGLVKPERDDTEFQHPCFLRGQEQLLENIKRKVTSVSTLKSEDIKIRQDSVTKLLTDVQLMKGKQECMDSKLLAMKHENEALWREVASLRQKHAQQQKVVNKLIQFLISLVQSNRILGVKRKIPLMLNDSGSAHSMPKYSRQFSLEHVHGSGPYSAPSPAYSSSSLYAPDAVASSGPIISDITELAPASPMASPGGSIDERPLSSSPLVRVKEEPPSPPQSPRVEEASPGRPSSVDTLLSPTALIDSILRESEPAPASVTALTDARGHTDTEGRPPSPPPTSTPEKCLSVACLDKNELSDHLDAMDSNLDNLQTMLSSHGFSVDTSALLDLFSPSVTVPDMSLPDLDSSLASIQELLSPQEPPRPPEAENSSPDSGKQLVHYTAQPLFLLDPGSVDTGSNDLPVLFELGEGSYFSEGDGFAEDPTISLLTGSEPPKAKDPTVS

As to CAGGAA, the binding signal with FLI1 is 1.63 fold enrichment (6-mer frequency, TF over GST control); in the assay with ELK1, 1.57 fold enrichment (6-mer frequency, TF over GST control); with GABPA, 1.5 fold enrichment (6-mer frequency, TF over GST control); with ERG it was 1.83 fold enrichment (6-mer frequency, TF over GST control); with ELF1, 1.48 fold enrichment (6-mer frequency, TF over GST control); in the assay with EHF it was 1.79 fold enrichment (6-mer frequency, TF over GST control). Besides, the binding signal with SPI1 is 1.96 fold enrichment (6-mer frequency, TF over GST control); with SPIB it was 1.69 fold enrichment (6-mer frequency, TF over GST control); with ELK3 it was 1.57 fold enrichment (6-mer frequency, TF over GST control); with FEV it was 1.51 fold enrichment (6-mer frequency, TF over GST control); with ETV5, 1.79 fold enrichment (6-mer frequency, TF over GST control); with HSF1, 1.04 fold enrichment (6-mer frequency, TF over GST control). Also, the binding signal is 1.65 fold enrichment (6-mer frequency, TF over GST control) in the assay with SPIC; 1.52 fold enrichment (6-mer frequency, TF over GST control) with ELF4; 1.37 fold enrichment (6-mer frequency, TF over GST control) with ELK4; 1.6 fold enrichment (6-mer frequency, TF over GST control) with ETV2; 1.86 fold enrichment (6-mer frequency, TF over GST control) with ELF3; 1.74 fold enrichment (6-mer frequency, TF over GST control) with ETV1.
